# Assay outcomes deposited in PubChem by National Center for Advancing Translational Sciences (NCATS).
# A selection: hits, their analogues and other compounds. The true share with any hit is near 8.1%.
# MCF10A rerep: inducers of DNA re-replication in MCF 10A breast cells; Potency, µM (doses to about 46.1 µM), without a hit: at the top dose activity, positive = re-replication, hits mostly activators; 350,000 compounds, 2.9% hits; AID 624296; MCF 10A DNA re-replication, Hoechst nuclear intensity, 48 h; further: % of control where 0% means no effect; nearly all actives have a fitted effect of over 50% in size
# KB-3-1 cytotox: KB-3-1 parental cell cytotoxicity; KB-3-1 viability, CellTiter-Glo ATP luminescence, 72 h; Potency, µM (series often up to 46.1 µM), hits mostly cytotoxic; 400,000 compounds, 1.4% hits; further: on the % scale 0 is the no-effect control and ±100 the full control effect; nearly all actives have a fitted effect of over 60% in size
#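 Screening of KB-3-1 cells (DMEM, 10% FBS, phenol-red free) ran from lowest to highest compound concentration; after 72 h at 37 °C viability was read luminescently and curves fitted.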
# SW480 rerep: DNA re-replication induction in SW480 cells; Potency, µM (series often up to 46.1 µM), for the others: at the top dose re-replication activation, usual class: activators; 340,000 compounds, 1.8% hits; AID 624297; SW480 DNA re-replication, Hoechst DNA content imaging, 48 h; further: % of control where 0% means no effect; nearly all actives have a fitted effect of over 55% in size
#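 Image-based DNA-content assay: after two days of treatment, nuclei were labelled with the DNA dye Hoechst and imaged, and hits were compounds raising the count of nuclei showing high fluorescence intensity.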
# ELG1 repair inh: inhibitors of ELG1-dependent DNA repair in HEK293T cells; HEK293T ELG1-luciferase reporter, luminescence, 16 h; DNA damage induced by 5-fluorouridine; Potency, µM (highest dose often 46.1 µM), inactives show top-dose activity change, negative = inhibition, most hits filed as inhibitors; 330,000 compounds, 2.3% hits; further: on the % scale 0 is the no-effect control and ±100 the full control effect; nearly all actives have a fitted effect of over 55% in size
#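 Luminescence from the luciferase reporter, measured 30 min after ONE-Glo reagent at room temperature, was the read-out. Beforehand, 2,000 cells per well were exposed for 16 hr at 37 °C to 5-fluorouridine together with compound or vehicle.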
# KB-V1 cytotox: kills drug-selected multidrug resistant KB-V1 cells; KB-V1 MDR cells viability, CellTiter-Glo, 72 h; Potency, µM (highest dose often 46.1 µM), usual class: cytotoxic; 400,000 compounds, 3.4% hits; AID 1347076; further: on the % scale 0 is the no-effect control and ±100 the full control effect; nearly all actives have a fitted effect of over 60% in size
#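 KB-V1 cells (P-gp-expressing MDR subline of KB-3-1) in phenol-red-free DMEM with 10% FBS were exposed to library compounds over a concentration series for 72 h at 37 degrees C. Viability read by CellTiter-Glo luminescence; concentration-effect curves fitted after normalization.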
# * hit, by the source's call; i = inactive; ? = inconclusive; / = not tested or not shown. The call rests on the fitted dose curve; in most records, active means well fitted curve in the direction sought with a large enough effect; inconclusive means small, poorly fitted or top-dose-only effect, or another doubt; inactive means no such curve, though single readings can be large; an effect the other way counts as inactive or inconclusive. Potency means the concentration at half of the fitted maximal effect.
SMILES,MCF10A rerep,KB-3-1 cytotox,SW480 rerep,ELG1 repair inh,KB-V1 cytotox
Cc1cc(NC(=O)COC(=O)c2ccc(S(=O)(=O)N3CCCc4ccccc43)cc2)no1,9.2µM*,14.6µM*,14.6µM*,?,?
O=C(O)c1cc2c([nH]c1=O)CCCC2,1.4%,i,-8.7%,4.5%,i
COc1cccc(N(CC(=O)NC2CCCCC2)C(=O)c2snc(C(N)=O)c2N)c1,6.0%,i,-4.8%,23.0%,?
COCCCNC(=O)CSc1nc2c(sc3ccccc32)c(=O)n1CCc1ccc(OC)c(OC)c1,/,i,/,/,i
CCOc1cc(C(=O)NC(C)C2CC3CCC2C3)cc(OCC)c1OCC (configuration not stated),13µM*,i,-3.3%,/,i
CCCCn1c(=O)[nH]c(=O)c2c1nc(-c1ccc(-c3ccc(F)cc3)o1)n2C,10.3µM*,i,?,-2.2%,i
CCCS(=O)(=O)c1c(S(=O)(=O)CCC)c2cc(CC)ccn2c1C(=O)c1ccc(OC)cc1,/,i,/,/,i
N/C(=N\OC(=O)c1ccccc1)C(C(=O)NOC(=O)c1ccccc1)C1CCCCC1 (configuration not stated),?,23.1µM*,?,/,?
CC(C)CNC(=O)C(=O)Nc1ccc2c(c1)N(S(=O)(=O)c1cccs1)CCC2,3.1%,i,-28.0%,?,i
O=C(Nc1nnc([C@@H]2C[C@H](O)[C@@H](CO)O2)s1)c1cccc(OC(F)(F)F)c1,/,i,/,/,i
Clc1ccc(CN2CCN(c3ncccn3)CC2)c(Cl)c1,23.1µM*,i,?,3.2%,i
CSc1ccc(-c2nc(CSCC(=O)N3CCOCC3)c(C)o2)cc1,1.3%,?,-0.6%,?,5.17µM*
COc1ccc2c(c1)-c1c(ssc1=S)C(C)(C)N2,11.6µM*,i,-4.4%,2.59µM*,?
Cc1ccccc1OCc1nc2ccccc2c(=O)n1/N=C/c1c[nH]c2ccccc12,16.4µM*,i,?,?,i
CCC(=O)N1CCc2cc(S(=O)(=O)NC(C(=O)N3CCN(c4ccc(F)cc4)CC3)C(C)C)ccc21 (configuration not stated),-5.1%,i,-2.5%,3.5%,i
CCOC(=O)C1CCCN(C(=O)c2cc(-c3ccc(C)cc3)nc3ccccc23)C1 (configuration not stated),?,i,-1.3%,?,11.6µM*
O=C(c1cc([N+](=O)[O-])ccc1N1CCOCC1)N1CCCCC1,3.1%,?,-5.2%,0.2%,i
CCOC(=O)c1cc2c(=O)n3ccccc3nc2n(CCOC)c1=NC(=O)c1c(-c2c(F)cccc2Cl)noc1C,18.4µM*,?,?,-6.5%,?
Cc1sc(-n2c(C)cc(/C=C3\SC(=S)NC3=O)c2C)c(C#N)c1C,-2.0%,?,8.2µM*,27.8%,i
Cc1cc(NC(=O)CS(=O)c2cn(Cc3cccc(Cl)c3)c3ccccc23)no1 (configuration not stated),/,?,/,/,i
C=CCN1C(=O)CSc2ccc(C(=O)NCc3ccco3)cc21,10.4%,i,-3.4%,-5.7%,i
Clc1ccc(N/N=C/c2cccnc2)cc1,?,i,11.0%,?,i
N=C1SCC(=O)N1c1ccc(Cl)cc1,-0.2%,14.6µM*,?,4.5%,?
O=C(CN1CC[n+]2c(-c3ccccc3)csc21)c1ccc(Br)cc1,5.7%,i,-7.5%,16.4µM*,?
COc1ccc(C2CC=C(C(C)=O)CN2S(=O)(=O)c2ccc(C)cc2)cc1 (configuration not stated),/,i,/,/,i
SMILES,MCF10A rerep,KB-3-1 cytotox,SW480 rerep,ELG1 repair inh,KB-V1 cytotox
COC(=O)c1[nH]c2ccc(C)cc2c1NC(=O)c1ccccc1[N+](=O)[O-],?,i,-4.9%,-14.0%,16.4µM*
COc1cccc(CNC(=O)c2ccc(CS(=O)c3ccccc3)o2)c1 (configuration not stated),-0.3%,i,9.5%,-1.5%,i
O=[N+]([O-])c1ccccc1S(=O)(=O)N1CCN(S(=O)(=O)c2ccc3c(c2)OCCO3)CC1,-3.7%,i,-2.3%,?,i
CCOC(=O)c1[nH]c(C)c(C(=O)NCCc2ccc(OC)cc2)c1C,?,i,-0.7%,-5.7%,14.6µM*
COc1ccc(S(=O)(=O)NCC2CCCO2)c(Cl)c1Cl (configuration not stated),-3.3%,i,0.3%,-2.4%,i
CC(=O)Nc1ccc(NC(=O)CCC(=O)Oc2ccc(C)cc2)cc1,1.2%,i,-7.6%,-0.8%,i
O=C(Nc1cccc(S(=O)(=O)NC2=NCCC2)c1)c1cc(-c2ccco2)nc2ccccc12,0.1%,i,-73.1%,-26.3%,i
Cc1cc(NC(=O)/C=C/c2ccc(Cl)cc2)no1,9.0%,i,6.51µM*,?,i
Clc1ccc(OCc2nnc(SCc3nc4ccccc4[nH]3)n2Cc2ccco2)cc1,24.0%,?,14.6%,16.4µM*,5.8µM*
COc1ccc(/C=C/c2cc(C(F)(F)F)on2)cc1,2.5%,i,-0.9%,?,i
O=C(COC(=O)c1c2c(nc3ccccc13)/C(=C/c1ccco1)CC2)NC1CCCC1,7.31µM*,i,13µM*,?,16.4µM*
CCCOc1ccc(/C=N/NC(=O)CSCc2ccc([N+](=O)[O-])cc2)cc1OCC,-0.1%,i,-3.2%,23.1µM*,16.4µM*
CCOC(=O)c1cccc(NC(=O)[C@H](CSCc2ccccc2)N2Cc3ccccc3C2=O)c1,/,i,/,/,?
CCOc1ccccc1CNC(=O)c1nn(C)c2c1CS(=O)(=O)c1ccccc1-2,?,i,-12.0%,16.4µM*,i
CCN(CC)C(=O)CSc1nc2ccccc2c(=O)n1OC(C)C,-0.7%,i,-3.4%,-7.2%,2.59µM*
Cc1ccc(N2C(=O)CS(=O)(=O)C23C(=O)N(Cc2ccccc2F)c2ccccc23)cc1Cl (configuration not stated),/,i,/,/,i
COc1cccc(OCc2nc3ncc(Br)cc3[nH]2)c1,-1.9%,5.8µM*,-6.7%,?,1.03µM*
CC(C)(C)NS(=O)(=O)c1ccc(N2C(=O)c3ccccc3C2=O)cc1,-0.3%,i,-20.6%,-11.3%,i
COc1ncc(-c2ccc(N3C(c4ccsc4)=Cc4ccc(F)cc4C3CC(C)=O)cc2)cn1 (configuration not stated),/,i,/,/,i
COc1ccc(NC(=O)CSc2nnc(-c3ccccc3Cl)n2Cc2ccco2)c(OC)c1,3.8%,i,15.2%,?,i
O=C(NNC(=S)NC(=O)c1cccnc1)c1ccc(F)cc1,0.8%,i,-37.8%,?,i
CCN(CC)C(=O)CSc1nnc(-c2cc3ccccc3cc2O)n1CC,-0.5%,3.26µM*,-1.3%,?,2.91µM*
O=C(c1noc2c1CCCC2)N1CCN(C(c2ccccc2)c2ccccc2)CC1,/,/,/,-1.6%,/
COC(=O)c1ccc(NC(=O)c2cc(-c3ccccn3)nc3ccccc23)cc1,12.1%,i,-20.0%,-8.6%,i
CCOc1ccccc1C(=O)OCC(=O)Nc1cccc(S(=O)(=O)NC2=NCCCCC2)c1,1.7%,i,-9.2%,/,i
CC1=CC(C)(C)N(S(=O)(=O)c2ccc(C)cc2)c2ccc(C)cc21,-1.5%,6.51µM*,7.1%,-2.1%,?
